Measured values published in PubChem BioAssay (Tox21).
Records with an inconclusive call do not appear. Calls of active or inactive are those of the source. Unless noted, calls follow the shape of the dose curve; as a rule, active = well fitted curve in the direction sought with a large enough effect in the repeat runs; inconclusive = weak or mixed curves; inactive = no such curve, though single readings can be large; an effect the other way counts as inactive or inconclusive.

Experiments:
[1] = qHTS assay for small molecules that induce genotoxicity in human embryonic kidney cells expressing luciferase-tagged ATAD5 (AID 651632); also: nearly all actives have a fitted effect of over 15% in size
Method in brief: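 DMSO vehicle served as the control. HEK293T reporter cells, 16 hr at 37C, then 30 min Amplite at room temperature; ATAD5 induction is measured as luciferase activity.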

[2] = qHTS assay for small molecule agonists of the p53 signaling pathway - cell viability (AID 651633; calls by dose curve;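 also: p53RE-bla HCT reporter cells with a stable beta-lactamase p53 reporter; series mostly up to about 83 µM; nearly all actives have a fitted effect of over 30% in size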)
Method in brief: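 p53RE-bla cells, seeded at 4,000 per well and rested 5 h at 37 C/5% CO2, received compounds in DMSO for 16 h at 37 C. CellTiter-Glo was then added, and luminescence was read after 30 min at room temperature to gauge cytotoxicity.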

[3] = qHTS assay for small molecules that induce genotoxicity in human embryonic kidney cells expressing luciferase-tagged ATAD5 - cell viability (AID 651634; calls by dose curve; also: nearly all actives have a fitted effect of over 25% in size)
Method in brief: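 Here HEK293T cells with the ATAD5 luciferase reporter are incubated with test compounds for 15.5 hr, and cytotoxicity is then gauged by measuring protease activity in live cells using fluorescence.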

[4] = qHTS assay for small molecule disruptors of the mitochondrial membrane potential - cell viability (AID 720634; calls by dose curve;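 also: human HepG2 liver cancer cells; series mostly up to about 83 µM; nearly all actives have a fitted effect of over 20% in size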)
Method in brief: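 Viability of HepG2 cells is scored from ATP content by luminescence; cells are exposed to compound for 1 hr at 37 C and 5% CO2, then dosed with m-MPI dye before the CellTiter-Glo reagent.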

[5] = qHTS assay for small molecule disruptors of the mitochondrial membrane potential (AID 720635)
Method in brief: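 HepG2 cells (2,000/well) attached overnight at 37C, then took compound for 1 hr at 37C, 5% CO2. Mito-MPS dye was added for 30 min; fluorescence was read at 490/535 nm (monomers) and 540/590 nm (aggregates).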

[6] = qHTS assay to test for compound auto fluorescence at 590 nm (red) in HepG2 cells (AID 720674)
Method in brief: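 Intrinsic compound fluorescence in the red window (Ex/Em 540/590 nm) is measured in attached HepG2 cells exposed for 1 hr, DMSO vehicle as baseline, benchmarked to Rose Bengal sodium.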

[7] = qHTS assay to test for compound auto fluorescence at 535 nm (green) in HepG2 cells (AID 720675)
[8] = qHTS assay to test for compound auto fluorescence at 460 nm (blue) in HEK293 cells (AID 720678)
Method in brief: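 Measured: blue fluorescence (Ex 405/Em 460 nm) of compound-treated HEK293 cells, incubated overnight at 37C with 5% CO2 and scaled to triamterene equivalents.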

[9] = qHTS assay to test for compound auto fluorescence at 590 nm (red) in HEK293 cells (AID 720679)
Method in brief: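 Using HEK293 cells at 2,000 per well, the screen added 23 nL of each compound after cell attachment and incubated overnight (37C, 5% CO2). The plate reader then captured red-label fluorescence, Ex/Em 540/590nm.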

[10] = qHTS assay to test for compound auto fluorescence at 535 nm (green) in HEK293 cells (AID 720680)
[11] = qHTS assay to test for compound auto fluorescence at 460 nm (blue) in HEK293 cell free culture (AID 720681)
Method in brief: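 Test compounds were pinned into cell-free culture medium (DMEM with 10% FBS) and fluorescence was read directly at Ex/Em 405/460 nm. Signals were expressed as fluorescence equivalents of triamterene, with DMSO vehicle as control.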

[12] = qHTS assay to test for compound auto fluorescence at 535 nm (green) in HEK293 cell free culture (AID 720682)
Method in brief: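 Using fluorescein as calibrant, autofluorescence was quantified at 485/535 nm in cell-free DMEM containing 10% FBS after pintool addition of compound or vehicle.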

[13] = qHTS assay to test for compound auto fluorescence at 590 nm (red) in HEK293 cell free culture (AID 720683)
Method in brief: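 Tox21 10K library compounds were pinned into cell-free DMEM with 10% FBS and fluorescence was read at excitation 540 nm. Activity is expressed as Rose Bengal sodium equivalency.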

[14] = qHTS assay to test for compound auto fluorescence at 590 nm (red) in HepG2 cell free culture (AID 720684)
Method in brief: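 Readout: intrinsic compound fluorescence at 590 nm emission after 540 nm excitation, scaled to Rose Bengal sodium. Matrix was cell-free MEM with 10% FBS; DMSO vehicle wells served as control.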

[15] = qHTS assay to test for compound auto fluorescence at 460 nm (blue) in HepG2 cell free culture (AID 720685)
Method in brief: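 Cell-free plates of MEM plus 10% FBS received 23 nL compound or DMSO vehicle; blue-channel (405/460 nm) intensity scored against triamterene as reference fluorophore.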

[16] = target: Glucocorticoid receptor (Homo sapiens) (UniProt P04150); assay: qHTS assay to identify small molecule agonists of the glucocorticoid receptor (GR) signaling pathway (AID 720691; active = well fitted activation curve with a large enough effect in the signal ratio in the repeat runs, not every such curve was filed as active; the % refers to the signal ratio)
Method in brief: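 Compounds in DMSO, alongside positive controls, were added to GR-bla HeLa reporter cells and incubated 18 h at 37 C; GRE-driven beta-lactamase was detected by fluorescence after 2 h with FRET substrate at room temperature.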

[17] = qHTS assay for small molecule agonists of the p53 signaling pathway (AID 651631; calls by dose curve; also: nearly all actives have a fitted effect of over 15% in size)
Method in brief: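 Stably transfected HCT-116 cells (beta-lactamase behind p53 response elements) get compounds after a 5 h settling period; 16 h later at 37 °C, FRET substrate is loaded and fluorescence read after 2 h.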

[18] = qHTS assay to test for compound auto fluorescence at 535 nm (green) in HepG2 cell free culture (AID 720686)
[19] = target: Glucocorticoid receptor (Homo sapiens) (UniProt P04150); assay: qHTS assay to identify small molecule antagonists of the glucocorticoid receptor (GR) signaling pathway (AID 720692; active = well fitted inhibition curve with a large enough effect in the signal ratio in the repeat runs, not every such curve was filed as active; the % refers to the signal ratio)
Method in brief: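 In a 1536-well cell format, compounds were added 4 h after seeding GR-bla HeLa cells, together with dexamethasone at 5 nM final; reporter activity was measured by FRET-substrate fluorescence following 18 h at 37 C.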

[20] = qHTS assay to test for compound auto fluorescence at 460 nm (blue) in HepG2 cells (AID 720687)
Method in brief: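 Cells (2,000/well in MEM with 10% FBS) attached overnight at 37 C, then were exposed to compound or DMSO for 1 hr at 37 C, 5% CO2. Fluorescence read at Ex/Em 405/460 nm, expressed as triamterene-equivalent signal.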
% is scaled to controls: 0 for no effect and ±100 for the full control effect.

Glucocorticoid receptor (Homo sapiens), sequence (P04150 whole entry, looked up): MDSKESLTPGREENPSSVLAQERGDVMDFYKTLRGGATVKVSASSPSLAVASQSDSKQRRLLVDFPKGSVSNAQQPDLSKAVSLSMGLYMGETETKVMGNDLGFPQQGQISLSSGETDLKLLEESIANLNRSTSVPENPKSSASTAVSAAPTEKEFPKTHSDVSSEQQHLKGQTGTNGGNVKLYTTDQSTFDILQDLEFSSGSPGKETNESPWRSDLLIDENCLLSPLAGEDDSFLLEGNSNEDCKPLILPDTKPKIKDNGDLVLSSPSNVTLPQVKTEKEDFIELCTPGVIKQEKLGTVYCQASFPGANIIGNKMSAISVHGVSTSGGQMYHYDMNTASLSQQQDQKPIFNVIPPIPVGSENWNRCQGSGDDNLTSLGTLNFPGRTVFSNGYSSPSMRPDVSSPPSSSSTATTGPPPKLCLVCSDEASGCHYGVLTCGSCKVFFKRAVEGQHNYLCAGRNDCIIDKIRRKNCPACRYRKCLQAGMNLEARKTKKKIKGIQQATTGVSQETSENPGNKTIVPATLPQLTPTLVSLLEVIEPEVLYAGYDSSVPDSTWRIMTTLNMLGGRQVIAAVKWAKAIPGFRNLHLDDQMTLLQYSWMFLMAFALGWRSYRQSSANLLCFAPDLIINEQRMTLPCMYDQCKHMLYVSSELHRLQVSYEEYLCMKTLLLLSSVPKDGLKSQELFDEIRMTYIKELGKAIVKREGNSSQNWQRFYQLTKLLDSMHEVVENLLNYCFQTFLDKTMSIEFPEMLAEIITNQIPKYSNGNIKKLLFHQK

CCN[C@@H](C)Cc1cccc(C(F)(F)F)c1
inactive: outcome [1] | Potency [2] | Potency [3] | Potency [4] | Potency [5] | outcome [6] | outcome [7] | outcome [8] | outcome [9] | outcome [10] | outcome [11] | outcome [12] | outcome [13] | outcome [14] | outcome [15] | Potency [16]

O=C1CCCCC1Cl (stereo not drawn)
inactive: Potency [17] | Potency [2] | Potency [3] | Potency [4] | Potency [5] | outcome [6] | outcome [7] | outcome [8] | outcome [9] | outcome [10] | outcome [11] | outcome [12] | outcome [14] | outcome [15] | outcome [18] | Potency [16]

Clc1cc2c(cc1Cl)Oc1cc(Cl)c(Cl)cc1O2
inactive: activation [17] -5.64% [at 0.337 µM] | activity change, negative = cytotoxicity [2] -8.49% [at 0.33 µM] | activity, negative = cytotoxicity [3] 15.1% [at 0.33 µM] | activity change, negative = cytotoxicity [4] 5.89% [at 0.33 µM] | fluorescence, relative to Rose Bengal [6] -0.0382% [at 0.37 µM] | fluorescence, % of fluorescein control [7] -0.0272% [at 0.37 µM] | fluorescence, % of triamterene [8] -0.0407% [at 0.37 µM] | fluorescence, % of fluorescent control [9] 0.175% [at 0.37 µM] | fluorescence, % of fluorescein [10] 0.0035% [at 0.37 µM] | fluorescence, % of fluorescent control [11] -0.0164% [at 0.37 µM] | activity change [12] -0.0409% [at 0.37 µM] | fluorescence, % of Rose Bengal [14] -0.248% [at 0.37 µM] | fluorescence, % of fluorescent control [15] -0.0614% [at 0.37 µM] | fluorescence, % of fluorescein control [18] -0.0284% [at 0.37 µM] | activation [16] -3.18% [at 0.28 µM] | activity change, negative = inhibition [19] -20.7% [at 0.284 µM]

COC(=O)c1ccc(CBr)cc1
inactive: Potency [17] | Potency [2] | Potency [3] | Potency [4] | Potency [5] | outcome [6] | outcome [7] | outcome [8] | outcome [9] | outcome [10] | outcome [11] | outcome [12] | outcome [13] | outcome [14] | outcome [15] | outcome [18] | outcome [20] | Potency [16] | Potency [19]

O=C(O)C(Br)(Br)Br
inactive: outcome [1] | Potency [2] | Potency [3] | Potency [4] | Potency [5] | outcome [6] | outcome [7] | outcome [8] | outcome [9] | outcome [10] | outcome [11] | outcome [12] | outcome [13] | outcome [14] | outcome [15] | outcome [18]

COc1cc(CCN)cc(OC)c1OC
inactive: outcome [1] | Potency [2] | Potency [3] | Potency [4] | Potency [5] | outcome [6] | outcome [7] | outcome [8] | outcome [9] | outcome [10] | outcome [11] | outcome [12] | outcome [13] | outcome [15] | outcome [18] | outcome [20] | Potency [16]

COc1ccc(CN2CCNCC2)c(OC)c1OC
inactive: Potency [17] | Potency [2] | Potency [3] | Potency [4] | Potency [5] | fluorescence, relative to Rose Bengal [6] -0.414% [at 18.6 µM] | fluorescence, % of fluorescein control [7] 0.0608% [at 18.6 µM] | fluorescence, % of triamterene [8] -0.103% [at 18.6 µM] | fluorescence, % of fluorescent control [9] 0.0575% [at 18.6 µM] | fluorescence, % of fluorescein [10] 0.0001% [at 18.6 µM] | fluorescence, % of fluorescent control [11] -0.0368% [at 18.6 µM] | activity change [12] -0.0737% [at 18.6 µM] | fluorescence, % of fluorescent control [13] -0.395% [at 18.6 µM] | fluorescence, % of Rose Bengal [14] 0.0451% [at 18.6 µM] | fluorescence, % of fluorescent control [15] -0.057% [at 18.6 µM] | fluorescence, % of fluorescein control [18] -0.137% [at 18.6 µM] | fluorescence, % of fluorescent control [20] -0.0322% [at 18.6 µM] | Potency [16]
